Source: the OligoGym collection

Each sequence was assayed against VWA3A (assay: pooled miR-30 sensor sort-seq; sequence = guide strand). Conditions: shRNA.
Note: reference of the scale not given here.

| Sequence | sensor-assay potency score (higher = more potent) |
| --- | --- |
| TTGGTGTTTGTCTTTGTCCTTG | -0.376 |
| TGAATGTTCTTCACTGTCCCGT | -0.182 |
| TTTCACATCTCTTTTCTCCCTG | 0.76 |
| TTTAGGACAAGGCTGCAGCTTG | -0.774 |
| TTCAGCTGGAGGTCGCAGCCGC | -0.797 |
| TTCACATCTCTTTTCTCCCTGA | 0.334 |
| TCGAGCAGTACAACCACCCTTT | 0.012 |
| TAAATTGTTGTGACTCACGGGA | 0.0538 |
| TACATCCGCATAGCTCTGCTGA | -0.863 |
| TAGTGCTCCATCTTTGGGCTGT | 0.398 |
| TTAGCTGAAGTGTCTTTGGTTT | -0.499 |
| TTCTGCATCATTTTTCTTCTGG | 0.433 |

These sequences were tested against WBSCR16 in the same assay as above. Conditions: shRNA.

| Sequence | sensor-assay potency score (higher = more potent) |
| --- | --- |
| AATCTTTTGGTCCAGCTCCAGG | -1.82 |
| ATAGACTTCTCCTTTATCCGTC | 0.592 |
| TATTGTAGTGACCCAGACCTGT | -0.394 |
| TCATTTTCGACCACCTTTCTTC | 0.23 |
| TAGACTTCTCCTTTATCCGTCA | -0.137 |
| TTTCGTAACATCCGCAGTCTTA | -0.626 |
| TTTAACACTGCACAGCCCGTGC | -0.959 |
| TTCTGGGTTGAACTCCGTCAAG | -1.57 |
| TTCTTAACTTTTCCAAGCCAGG | -1.27 |
| TTTTGGTCCAGCTCCAGGCGAT | -1.09 |
| TTAGCCTCGATTCTCTTCCTGA | -0.0373 |
| TTATCCGTCAGGAACAGACTAT | -0.761 |

What follows are sequences tested against WDFY1 in the same assay as above. Conditions: shRNA.

| Sequence | sensor-assay potency score (higher = more potent) |
| --- | --- |
| TATAAAACAAATTTAGTCCTTT | 0.214 |
| TTCCACACTGCAATTCCGCCGT | -0.441 |
| TTGAGGGTTGTGATGACTGAAC | -1.35 |
| TAACTTGAGCGCTTGCTGCTGC | 0.171 |
| TCTTTCACTACACATTAGCTGT | -0.731 |
| TTCATCTTTGATGGAGTCGTAA | -0.712 |
| TTTCACTACACATTAGCTGTTC | 0.757 |
| TTGATCGCCTCCTTAAACCTTT | -0.0804 |
| TTTCTTCTCTTCCTCATCCTGG | -0.185 |
| TTGACCACTGTCTCTTTTCAGC | -0.843 |
| TAACAAGAATCACAAACCCGGA | -0.759 |
| TTCTCTGCTAACATCCATGTTC | -0.775 |

What follows are sequences tested against WDR33 in the same assay as above. Conditions: shRNA.

| Sequence | sensor-assay potency score (higher = more potent) |
| --- | --- |
| TAGTATATTGTAATGTAGCCAT | -0.402 |
| TAGATTATATCGATCTCGCATT | -0.783 |
| TTGAGGACCAGAACTACCTTGT | 0.395 |
| TTTACTTCCTGAAACAACTAAC | -1.04 |
